This is a sample that favours compounds with a hit; in the whole collection about 28% have one here.
CYP2C9 inhib: blocks human cytochrome P450 2C9. P11712. hit rate 20% among 96,000. CYP2C9 Supersomes, luciferin-H conversion, luminescence. inhibition, % at 5 µM;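 active = blocking of liver enzyme CYP2C9 beyond about 50% at 5 µM, limit read from the data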
CYP2C9 act: activators of human CYP2C9; P11712; recombinant CYP2C9, luciferin-H conversion, luminescence; stronger effect = higher value; factor 1 = untreated enzyme, 0 = blocked; activation factor at 5 µM; hit rate 1.4% among 96,000; AID 1024;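 active = activation factor of 2 or more for CYP2C9 at a 5 µM dose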
CYP2C19 inhib: human CYP2C19 inhibition; hit rate 21% among 96,000; CYP2C19 Supersomes, luciferin-H EGE luminescence, 30 min; P33261; inhibition, % at 5 µM;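 active = CYP2C19 inhibition above a set limit at 5 µM in the primary screen, cut at about 50% in these data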
PTK2B oligo ant: antagonists of human Pyk2 oligomerization; Q14289; Q293 cells, Pyk2 FERM NanoBiT luminescence; stronger effect = lower value; AID 1347419; hit rate 0.83% among 99,000; z-score (the deposit names both 25 µM and 10 µM);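 active = Z-score of -3 or lower, scaled per plate to the spread of control and sample wells; inactive = z-score above -3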;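 note: negative z-score means lost luminescence so less FERM oligomerization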
CYP2C19 act: activators of human cytochrome P450 2C19 | activation factor at 5 µM | P33261 | 96,000 tested, under 10 active | AID 1025 | recombinant CYP2C19, luciferin-H EGE luminescence; stronger effect = higher value; 0 = fully inhibited enzyme, 1 = untreated enzyme;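 active = activation factor of at least 2 at 5 µM in the primary screen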
A number is an active result; . = inactive; / = no result shown.

SMILES	CYP2C9 inhib	CYP2C9 act	CYP2C19 inhib	PTK2B oligo ant	CYP2C19 act
CCC(C)[C@H](NC(=O)NCc1cccc(OC)c1)C(=O)OC (stereo partly drawn)	.	.	.	.	.
CCOC(=O)c1cccc(NC(=O)/C(=C\c2ccccc2)NC(=O)c2ccccc2Cl)c1	56	.	.	.	.
O=C(O)C(NC(=O)c1ccccc1)=C(Cl)Cl	/	/	/	.	/
COc1ccc(OC)c(C(=O)c2ccc(C(=O)N3CCCCC3)cc2)c1	73	.	.	.	.
CCC(=O)OC1(C#CCOc2ccc(OC)cc2)CCN(C)CC1	.	.	65.8	.	.
CSc1nccc(Nc2ccccc2)c1C#N	69	.	59	.	.
CC(C)(C)n1nnnc1C(c1cccnc1)N(Cc1ccccc1)Cc1cccs1 (stereo not drawn)	60.7	.	.	-3.59	.
O=C1C(Cl)=C(N2CCN(Cc3ccccc3)CC2)C(=O)N1Cc1ccccc1	54.6	.	.	.	.
COc1ccc(C(=O)CSc2nnc(COc3ccc(C#N)cc3)n2-c2ccccc2)cc1	.	.	.	.	.
CC(C)C(OC(=O)c1cccs1)C(=O)NCc1ccco1 (stereo not drawn)	.	.	59.8	.	.
CC1(c2cc(C(F)(F)F)n3nc(C(=O)O)cc3n2)CC1	/	/	/	.	/
CCOC(=O)N1CCN(c2c(NCCCN3CCCCCC3)c(=O)c2=O)CC1	.	.	.	/	.
Nc1ccc(S(=O)(=O)c2ccc(Cl)cc2)cc1	.	3.7	86.3	.	.
O=S(=O)(Nc1nc2ccccc2nc1NCCN1CCOCC1)c1cccc(Cl)c1	98.3	.	.	.	.
Fc1ccccc1CNc1ccc(Cl)c(Cl)c1	.	.	.	.	.
COc1cccc(-c2csc(N3CCN(C(=O)NC45CC6CC(CC(C6)C4)C5)CC3)n2)c1	/	/	/	.	/
COc1ccc2c(=O)c3c(=O)n(Cc4ccco4)c(-c4ccccc4)nc3oc2c1	72.9	.	73.4	.	.
CCC(=O)N1CCN(c2ccccc2NC(=O)Cc2ccc(Cl)cc2)CC1	.	.	.	.	.
CCc1cc(C)c(O)c(CC)n1	.	.	.	.	.
COc1ccccc1NS(=O)(=O)c1cccc(C(=O)NN)c1	.	.	97	.	.
CN1C(=O)N(C)C2C1NC(=O)N2C (stereo not drawn)	.	.	.	.	.
COC(=O)c1sc(S(=O)(=O)NCc2ccccc2)c(C(=O)OC)c1C	60	.	83	.	.
Cc1nc2c(-c3ccc(F)cc3)c(C)nn2c(C)c1CCC(=O)N1CCN(c2ccc(F)cc2)CC1	67	.	62	/	.
Cc1cc(C)n2nc(-c3cnn(C)c3C(F)(F)F)c(Cl)c2n1	.	.	.	.	.
Cc1csc(NC(=O)C2CCC(C)(C(=O)O)C2(C)C)n1 (stereo not drawn)	.	.	.	.	.
SMILES	CYP2C9 inhib	CYP2C9 act	CYP2C19 inhib	PTK2B oligo ant	CYP2C19 act
Cc1ccc(SCC(=O)NCCSC(C)(C)C)cc1	.	.	.	.	.
Cc1cc(C)n(-c2nnc(C)n2/N=C/c2cc(Br)ccc2OCc2ccccc2)n1	.	.	.	.	.
Cc1cc(C)cc(OC(=O)N2CCOCC2)c1	.	.	.	.	.
O=S(=O)(NCc1csc(-c2cccnc2)n1)c1ccc2c(c1)OCCO2	.	.	57.1	.	.
CC1CCN(S(=O)(=O)Cc2ccccc2Cl)CC1	.	3.4	96	.	.
N#Cc1ccc(Oc2ccc(C(N)=O)cc2)cc1C#N	.	.	.	.	.
Cn1c(=O)[nH]c(=O)c2[nH]c(N(Cc3ccccc3)Cc3ccccc3)nc21	55.6	.	.	-3.22	.
COc1ccc(CCNC(=O)NC2CCCCC2)cc1	/	/	/	.	/
O=C(Nc1nccs1)C1CCCN1S(=O)(=O)c1ccc(Cl)cc1 (stereo not drawn)	69.0	.	.	.	.
CCN(CC)S(=O)(=O)c1cccc(C(=O)OCC(=O)Nc2ccccc2OC(F)F)c1	88.1	.	84.3	.	.
COc1cc(OC)cc(C(=O)N2CCN(S(C)(=O)=O)CC2)c1	.	.	.	.	.
Nc1ccccc1Oc1ncc(C(F)(F)F)cc1Cl	.	.	72	.	.
COc1cc2c(cc1OC)C(c1cc3cc4c(cc3[nH]c1=O)OCO4)N(C(=O)C(C)C)CC2 (stereo not drawn)	/	/	/	.	/
CS(=O)(=O)c1ccc2nc(NC(NC(=O)c3ccco3)(C(F)(F)F)C(F)(F)F)sc2c1	99	.	50	.	.
Cc1ccccc1OCc1nc(-c2ccccc2)no1	.	.	.	.	.
C/C(=N\NS(=O)(=O)c1ccc(C)cc1)c1ccc(Br)s1	70.7	.	57.7	.	.
CC(C)(C)n1nnnc1C(c1cccs1)N(Cc1ccc(Cl)cc1)CC1CCCO1 (stereo not drawn)	.	.	.	.	.
O=C(COc1ncnc2ccccc12)N1CCN(S(=O)(=O)c2ccc(Cl)cc2)CC1	.	.	.	.	.
OC(CN1CCN(Cc2ccc3c(c2)OCO3)CC1)c1c[nH]c2ccccc12 (stereo not drawn)	.	.	.	.	.
CCOC(=O)C(C(=O)OCC)C(CC(=O)C1CC1)c1ccccc1 (stereo not drawn)	.	.	.	.	.
CCC(C(=O)c1ccccc1)N(C(=O)c1ccccc1Cl)N1C(=O)C2C3C=CC(C3)C2C1=O (stereo not drawn)	.	.	.	.	.
OCCNCc1cc(Br)ccc1OCc1ccc(Cl)cc1	.	.	53	.	.
N#Cc1cc(S(=O)(=O)c2ccccc2)c(N)[nH]c1=O	.	.	.	.	.
O=C(CN1CCN(c2ccccc2F)CC1)Nc1ccccc1F	80.5	.	88.2	.	.
COc1ccc(N(CC(O)CN2C(=O)NC(C)(C)C2=O)S(=O)(=O)c2ccccc2)cc1 (stereo not drawn)	.	.	.	.	.
SMILES	CYP2C9 inhib	CYP2C9 act	CYP2C19 inhib	PTK2B oligo ant	CYP2C19 act
CC(C)NC(=O)c1onc(CSc2cccc(Cl)c2)c1C(=O)O	64	.	.	/	.
Cc1ccc(S(=O)(=O)n2nc(C)cc2C)cc1	.	.	.	.	.
O=C(c1ccc(Cl)cc1)C(Cn1cncn1)C(Sc1ccccc1)c1ccccc1 (stereo not drawn)	100	.	98	.	.
C=C(C)Cn1c(Sc2nc3ccccc3[nH]2)nc2c1c(=O)[nH]c(=O)n2C	.	.	87.5	.	.
CCCCCCn1c(SCC(=O)OC)nc2c1c(=O)[nH]c(=O)n2C	.	.	.	/	.
CN(C)c1cccc(NC(=O)Cc2ccc(F)cc2)c1	62	.	98	.	.
O=C1CC(=C2c3ccccc3-c3ccccc32)C(=O)N1CCCCN1CCN(c2ccccc2)CC1	/	/	/	.	/

Screening results (PubChem BioAssay)
